The target in test [1] is Lysosomal acid glucosylceramidase (Homo sapiens) (UniProt P04062). The test can be described thus: Glucocerebrosidase-p2 (AID 348; in the data active = potency below about 10 µM; also: potency is read from the fitted curve at half-maximal effect). Particulars: purified GBA, blue fluorogenic substrate, 40 min. The method, boiled down: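 Compounds titrated from 0.6 nM upwards against 0.2 nM enzyme in pH 5.9 citric acid/KH2PO4, taurocholate, tween-20; blue fluorogenic substrate 80 uM, 40 min room temperature, stopped and read Ex 365/Em 440 for AC50.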
Chain of Lysosomal acid glucosylceramidase (Homo sapiens) (P04062 whole entry, looked up): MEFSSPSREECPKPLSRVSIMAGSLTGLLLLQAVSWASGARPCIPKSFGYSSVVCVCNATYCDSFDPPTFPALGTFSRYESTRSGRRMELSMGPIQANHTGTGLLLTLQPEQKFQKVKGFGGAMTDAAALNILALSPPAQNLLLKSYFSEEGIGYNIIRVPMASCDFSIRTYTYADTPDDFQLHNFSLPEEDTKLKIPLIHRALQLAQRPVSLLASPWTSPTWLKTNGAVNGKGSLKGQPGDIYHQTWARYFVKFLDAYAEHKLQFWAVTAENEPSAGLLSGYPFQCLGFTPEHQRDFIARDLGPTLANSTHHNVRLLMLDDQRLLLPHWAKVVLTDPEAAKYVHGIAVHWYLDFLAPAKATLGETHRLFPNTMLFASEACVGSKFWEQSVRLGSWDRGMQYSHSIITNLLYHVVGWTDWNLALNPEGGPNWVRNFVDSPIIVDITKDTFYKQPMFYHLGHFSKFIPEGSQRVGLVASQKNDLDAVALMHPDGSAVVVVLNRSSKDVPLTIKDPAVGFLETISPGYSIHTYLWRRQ

Test [2] is described as follows: AP1 Signaling Pathway (AID 357).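 Also: ME-180 reporter cells stimulated with EGF at its EC50 level; % is scaled to controls: 0 for no effect and ±100 for the full control effect.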 Conditions: ME-180 AP-1-bla reporter, EGF-induced, beta-lactamase ratio, 5 h; at 7.69 µM (top of the series) unless noted. The method, boiled down:
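Cells are seeded overnight, exposed to compound titrations and an EC50 level of EGF for 5 hours at 37 °C, then loaded with CCF4 dye for 2.5 hours. Beta-lactamase activity under the AP-1 element is read as a blue/green ratio.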

The target of test [3] is Glucocorticoid receptor (Homo sapiens) (UniProt P04150). The test can be described thus: GR-EFC Redistribution (AID 451; calls by dose curve; also: potency is read from the fitted curve at half-maximal effect). Particulars: CHO-K1 GR-EFC translocation, beta-gal luminescence, 2 h. The method, boiled down:
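CHO-K1 cells stably expressing nuclear-localized β-gal enzyme acceptor and GR fused C-terminally to the enzyme donor fragment; ligand-driven nuclear translocation restores β-gal by complementation. Compounds titrated up to 46 uM final, 2 h at 37 °C; luminescence read.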

Test [4] has as its target Mitogen-activated protein kinase 10 (Mus musculus) (UniProt Q61831). The test can be described thus: JNK3 AlphaScreen Assay (AID 530).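 Also: kinase came from lysate of stimulated human HepG2 cells; signal reports phosphorylation of biotinylated GST-cJun 1-79 at Ser73 with 10 µM ATP; % is scaled to controls: 0 for no effect and ±100 for the full control effect.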 Conditions: JNK3 lysate, c-Jun phosphorylation; series mostly up to 57.1 µM. Put shortly:
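JNK3 came from HepG2 lysates pre-activated with IL-1beta and TNF-alpha and phosphorylated biotinylated GST-cJun (1-79) at 10 uM ATP, pH 7.6, room temperature. Compounds were titrated. AlphaScreen signal used anti-phospho-cJun (Ser73) antibody.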

Test [5] has as its target 3',5'-cyclic-AMP phosphodiesterase 4B (Homo sapiens) (UniProt Q07343). Put plainly: qHTS Assay for Inhibitors of PDE-IV (AID 607; active = well fitted activation curve with a large enough effect in the main read-out, with a control signal flat, not every such curve was filed as active; also: % of control where 0% means no effect). Conditions: HEK293 ACTOne CNG channel cells, membrane potential fluorescence; series mostly up to 22.9 µM. The method, boiled down: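 The readout is membrane depolarisation from a cAMP-sensing CNG channel, detected with a potential dye at ex 535/em 590. Cells were HEK293-derived (endogenous PDE-IV) at 1000 cells/well, titrated up to 22.9 uM final.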
A general note: In qHTS, concentration-response curves come from the screen itself.

Test [6] can be described thus: qHTS Assay for Lipid Storage Modulators (AID 1519; calls by dose curve). Conditions: Drosophila S3 cells, BODIPY lipid droplet/cell ratio, laser cytometry, cells loaded with oleic acid; for activity change, negative = inhibition: at 57.5 µM (top of the series). The method, boiled down: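 Cells seeded at 5,000 per well were treated with compounds over a concentration series and loaded with oleic acid (400 uM, as added). Lipid droplet fluorescence (488 nm excitation, 500-530 nm channel) was read by laser-scanning cytometry and normalized to 20 uM Triacsin C.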

Test [7] can be described thus: Primary qHTS for small molecule stabilizers of the endoplasmic reticulum resident proteome: Secreted ER Calcium Modulated Protein (SERCaMP) assay (AID 1508630; active = well fitted curve in the direction sought with a large enough effect; an effect the other way counts as inactive or inconclusive; also: % is scaled to controls: 0 for no effect and ±100 for the full control effect). Particulars: SH-SY5Y GLuc-SERCaMP (Gaussia luciferase released on ER calcium loss) secretion, thapsigargin, luminescence; series mostly up to 38.4 µM. The method, boiled down: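 GLuc-SERCaMP-expressing SH-SY5Y cells, pretreated 16 h with compound, are challenged with thapsigargin to empty ER calcium stores; after 4 h, coelenterazine is added directly to the medium and luminescence is imaged.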

A short description of test [8]: Stat Signaling Pathway (AID 446).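 Also: ME-180 cervical cancer cells given 40 pM IL-6 alongside compound; SIE-controlled beta-lactamase reporter measured as 460/530 nm FRET emission ratio; % is scaled to controls: 0 for no effect and ±100 for the full control effect.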 Particulars: ME-180 SIE beta-lactamase reporter, IL-6 stimulated, 5 h; at 7.69 µM (top of the series) unless noted. The method, boiled down:
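Screening format detects activators and inhibitors alike: ME-180 SIE-bla cells stimulated at 40 pM IL-6 for 5 hrs with compound, then dual-emission beta-lactamase read at 405 nm excitation.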

Test [9] addresses Cytochrome P450 3A4 (Homo sapiens) (UniProt P08684). Put plainly: qHTS Assay for Activators of Cytochrome P450 3A4 (AID 885; active = well fitted curve in the direction sought with a large enough effect; an effect the other way counts as inactive or inconclusive; also: nearly all actives have a fitted effect of over 65% in size; also: potency is read from the fitted curve at half-maximal effect). Particulars: recombinant CYP3A4, Luciferin-PPXE luminescence, 60 min; series mostly up to 57.1 µM. The method, boiled down:
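Steps: enzyme/substrate mix dispensed; compound added, 10 min RT; NADPH regeneration solution added, 60 min RT; luciferin detection buffer stops reaction; 20 min later luminescence measured.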

Test [10] deals with Cytochrome P450 2D6 (Homo sapiens) (UniProt P10635). The test can be described thus: qHTS Assay for Inhibitors and Substrates of Cytochrome P450 2D6 (AID 891; active = well fitted curve in the direction sought with a large enough effect; an effect the other way counts as inactive or inconclusive; also: potency is read from the fitted curve at half-maximal effect; nearly all actives have a fitted effect of over 60% in size). Conditions: recombinant CYP2D6, luciferin-ME EGE luminescence; series mostly up to 57.1 µM. Put shortly:
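Human CYP2D6 (5 nM) with 30 uM Luciferin-ME EGE (at Km) in 100 mM KPO4, compound preincubated 10 min, then NADPH regeneration system for 60 min at room temperature. Luciferin read by luminescence; normalized to 1.43 uM quinidine.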

Test [11] deals with Cytochrome P450 1A2 (Homo sapiens) (UniProt P05177). Put plainly: p450-cyp1a2 (AID 410; calls by dose curve; also: potency is read from the fitted curve at half-maximal effect). Particulars: recombinant CYP1A2, luciferin-ME demethylation, luminescence; series mostly up to 57 µM. The method, boiled down:
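Human CYP1A2 (20nM) demethylated Luciferin-ME at its Km (100uM) in 100mM KPO4. After 10 min compound preincubation, NADPH regeneration ran the reaction 60 min at room temperature. Luciferin was read by luminescence, normalized to 57 uM furafylline.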

A short description of test [12]: NFAT Signaling Pathway (AID 444). Particulars: Jurkat NFAT-bla M1, carbachol, beta-lactamase ratio, 5 h; at 7.69 µM (top of the series) unless noted. The method, boiled down: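 Jurkat cells carrying an NFAT-driven β-lactamase reporter and co-transfected muscarinic M1 receptor were treated with compound plus carbachol (1 uM final, an EC50 level) for 5 h at 37 °C. CCF4 loading followed for 1 h at RT; 460/530 nm ratio gave %activity.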

Test [13] concerns the target Glucocorticoid receptor (Homo sapiens) (UniProt P04150). Put plainly: GR-GFP Redistribution (AID 450;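 active = compounds whose dose series gives a full or clear partial fitted curve of increased nuclear translocation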; also: potency is read from the fitted curve at half-maximal effect). Particulars: U2OS GR-GFP nuclear translocation, laser cytometry, 2 h.
Test [14] can be described thus: Confirmation and Secondary Assay for Modulators of Hemoglobin Beta Chain Splicing at IVS2 705 locus (AID 930; active = well fitted curve in the direction sought with a large enough effect; an effect the other way counts as inactive or inconclusive;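 also: HeLa cells stably expressing the EGFP-705 splicing reporter; % of control where 0% means no effect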). Particulars: HeLa EGFP-705 splicing reporter, GFP fluorescence, 48 h; series mostly up to 38.3 µM. The method, boiled down: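 Splice-correction reporter: EGFP cDNA split by beta-globin intron 2 bearing the 705 mutation, stably in HeLa. Compound incubation 2 days, 37C; fluorescent objects 5-250 µm summed per well.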

The mark [15] stands for this setting: measured here: cell count channel max response.
Setting [16] is: measured here: lipid channel max response.

Records with an inconclusive call do not appear. Active and inactive are the calls of the source. Unless noted, calls follow the shape of the dose curve; as a rule, active = well fitted curve in either direction with a large enough effect (not every such curve was filed as active); inconclusive = small, poorly fitted or top-dose-only effect, or another doubt; inactive = flat fitted curve, though single readings scatter.

Chain of Cytochrome P450 3A4 (Homo sapiens) (P08684 whole entry, looked up): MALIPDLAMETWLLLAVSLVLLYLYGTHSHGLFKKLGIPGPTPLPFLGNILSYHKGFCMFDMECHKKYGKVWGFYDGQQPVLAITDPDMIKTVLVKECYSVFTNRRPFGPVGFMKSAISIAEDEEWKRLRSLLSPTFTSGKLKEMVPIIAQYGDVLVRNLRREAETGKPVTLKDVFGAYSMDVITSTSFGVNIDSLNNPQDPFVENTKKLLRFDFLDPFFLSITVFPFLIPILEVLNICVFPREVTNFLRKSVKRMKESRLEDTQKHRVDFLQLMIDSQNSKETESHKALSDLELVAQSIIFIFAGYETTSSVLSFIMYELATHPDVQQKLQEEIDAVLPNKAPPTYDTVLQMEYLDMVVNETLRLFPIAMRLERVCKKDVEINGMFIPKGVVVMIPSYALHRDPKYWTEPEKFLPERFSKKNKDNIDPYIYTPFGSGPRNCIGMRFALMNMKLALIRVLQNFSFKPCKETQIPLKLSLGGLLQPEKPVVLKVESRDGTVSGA
Chain of 3',5'-cyclic-AMP phosphodiesterase 4B (Homo sapiens) (Q07343 whole entry, looked up): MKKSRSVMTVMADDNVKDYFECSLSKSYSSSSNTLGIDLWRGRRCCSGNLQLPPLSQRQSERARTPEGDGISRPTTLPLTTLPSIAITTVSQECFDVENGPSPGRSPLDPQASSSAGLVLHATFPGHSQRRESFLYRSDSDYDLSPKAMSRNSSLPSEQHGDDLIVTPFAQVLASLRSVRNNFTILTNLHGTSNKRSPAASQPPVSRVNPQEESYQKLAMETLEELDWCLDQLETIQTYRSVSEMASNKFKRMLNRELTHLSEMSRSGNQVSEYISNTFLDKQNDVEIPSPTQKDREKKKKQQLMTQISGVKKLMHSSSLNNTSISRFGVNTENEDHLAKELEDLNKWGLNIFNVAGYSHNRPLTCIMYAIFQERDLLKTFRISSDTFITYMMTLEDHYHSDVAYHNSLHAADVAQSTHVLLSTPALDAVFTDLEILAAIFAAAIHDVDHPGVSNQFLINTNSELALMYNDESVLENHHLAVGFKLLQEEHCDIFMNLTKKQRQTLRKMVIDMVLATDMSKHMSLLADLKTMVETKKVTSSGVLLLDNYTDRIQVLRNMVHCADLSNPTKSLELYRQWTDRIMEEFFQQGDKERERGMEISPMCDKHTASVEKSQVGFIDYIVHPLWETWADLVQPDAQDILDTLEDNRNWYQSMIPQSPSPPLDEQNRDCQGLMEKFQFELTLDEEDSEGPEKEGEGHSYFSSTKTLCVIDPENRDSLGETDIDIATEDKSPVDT
Chain of Glucocorticoid receptor (Homo sapiens) (P04150 whole entry, looked up, the tested form may be a part, canonical isoform): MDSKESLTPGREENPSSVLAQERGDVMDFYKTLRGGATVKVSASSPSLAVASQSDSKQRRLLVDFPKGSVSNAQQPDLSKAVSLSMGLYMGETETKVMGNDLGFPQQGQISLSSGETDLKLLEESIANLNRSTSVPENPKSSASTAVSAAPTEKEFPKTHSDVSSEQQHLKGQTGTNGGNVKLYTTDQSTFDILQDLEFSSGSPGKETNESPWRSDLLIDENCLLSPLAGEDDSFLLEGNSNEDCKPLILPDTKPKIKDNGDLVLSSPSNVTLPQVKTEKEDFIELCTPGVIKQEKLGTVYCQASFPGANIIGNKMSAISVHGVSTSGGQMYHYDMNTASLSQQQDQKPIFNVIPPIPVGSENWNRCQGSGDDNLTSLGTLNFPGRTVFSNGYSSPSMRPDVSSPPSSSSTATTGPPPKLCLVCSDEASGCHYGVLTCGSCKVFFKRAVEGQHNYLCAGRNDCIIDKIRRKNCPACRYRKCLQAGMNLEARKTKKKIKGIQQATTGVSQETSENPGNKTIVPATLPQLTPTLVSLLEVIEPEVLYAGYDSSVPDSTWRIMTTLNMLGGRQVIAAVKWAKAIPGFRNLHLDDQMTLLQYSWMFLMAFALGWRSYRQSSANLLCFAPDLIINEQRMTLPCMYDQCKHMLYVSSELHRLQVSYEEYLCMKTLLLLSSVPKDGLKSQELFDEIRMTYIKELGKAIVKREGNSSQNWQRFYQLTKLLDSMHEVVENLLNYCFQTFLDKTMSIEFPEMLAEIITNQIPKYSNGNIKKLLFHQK
Chain of Cytochrome P450 2D6 (Homo sapiens) (P10635 whole entry, looked up): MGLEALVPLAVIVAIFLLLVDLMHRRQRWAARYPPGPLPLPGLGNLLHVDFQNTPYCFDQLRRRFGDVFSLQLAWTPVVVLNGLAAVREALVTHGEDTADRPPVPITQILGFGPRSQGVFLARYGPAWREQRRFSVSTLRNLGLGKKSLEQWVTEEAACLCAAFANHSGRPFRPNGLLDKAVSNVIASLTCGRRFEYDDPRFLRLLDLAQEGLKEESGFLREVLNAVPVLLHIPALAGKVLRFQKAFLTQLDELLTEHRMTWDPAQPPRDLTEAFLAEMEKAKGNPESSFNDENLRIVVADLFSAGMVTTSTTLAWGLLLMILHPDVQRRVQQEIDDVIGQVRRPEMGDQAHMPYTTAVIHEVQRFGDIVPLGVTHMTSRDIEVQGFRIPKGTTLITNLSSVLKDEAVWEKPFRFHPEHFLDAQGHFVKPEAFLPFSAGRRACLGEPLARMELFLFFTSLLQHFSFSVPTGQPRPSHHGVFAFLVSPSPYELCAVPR
Chain of Cytochrome P450 1A2 (Homo sapiens) (P05177 whole entry, looked up): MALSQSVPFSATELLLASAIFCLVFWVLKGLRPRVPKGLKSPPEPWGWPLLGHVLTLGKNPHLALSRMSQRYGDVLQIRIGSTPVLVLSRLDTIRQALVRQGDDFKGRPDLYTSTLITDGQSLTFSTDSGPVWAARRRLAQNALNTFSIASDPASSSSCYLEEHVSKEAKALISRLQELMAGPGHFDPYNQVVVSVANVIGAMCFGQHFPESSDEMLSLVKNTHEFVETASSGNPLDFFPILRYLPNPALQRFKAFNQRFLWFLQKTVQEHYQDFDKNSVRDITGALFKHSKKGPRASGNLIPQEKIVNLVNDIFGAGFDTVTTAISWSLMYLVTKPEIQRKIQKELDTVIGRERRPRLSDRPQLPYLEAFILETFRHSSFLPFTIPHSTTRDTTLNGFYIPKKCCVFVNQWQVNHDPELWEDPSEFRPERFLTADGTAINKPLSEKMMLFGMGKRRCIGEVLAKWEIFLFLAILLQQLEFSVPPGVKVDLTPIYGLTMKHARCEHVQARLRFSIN

Consider `CN1CCC2(CC1)CCN(C(=O)c1cccc(F)c1)CC2`, for which the values for the Potency in test [1] and in test [3] were > 11.4 µM (inactive) and > 46 µM (inactive), respectively. The activity change, negative = inhibition in [2] was 2.25% (inactive); in [6] it was -1.77% (inactive). For the same compound, the Potency result in test [4] and in test [5] was “inactive” each time. The max response in test [6] (setting [15]) came to 3%; in test [6] (setting [16]), 2.59%. The result in test [7] was inactive.
As for `COc1ccc(C(=O)N2CCC3(CC2)CCN(c2ccncc2)CC3)cc1`, the Potency is > 11.4 µM (inactive) in test [1] and > 46 µM (inactive) in test [3]. Besides, the activity change, negative = inhibition in [2] was 14.4% (inactive); in test [6], -1.55% (inactive). In addition, the activity, negative = inhibition in test [8] was 5.85% (inactive). For the same compound, the Potency result in test [4], in [5] and in [9] was “inactive” each time. Further, the max response in [6] (setting [15]) was 12.5%; in test [6] (setting [16]), 14%. Moreover, the outcome in [7] was inactive.
`COc1ccccc1CN1CCC2(CC1)CCN(C(=O)c1c(C)noc1C)CC2`: the Potency in test [1] was > 11.4 µM (inactive); in [3], > 46 µM (inactive); in test [10], 7.94 µM (active). In addition, the activity change, negative = inhibition in test [2] was 4.81% (inactive); in test [6], 1.42% (inactive). Besides, the activity, negative = inhibition in test [8] was -4.2% (inactive). Further, the Potency result in test [4] and in test [5] was “inactive” throughout. The results for the max response in test [6] (setting [15]) and in [6] (setting [16]) were 11.3% and 18.8%, respectively. Also, the result in test [7] was inactive.
Consider `COc1ccc(C(=O)N2CCC3(CCCN(Cc4ccc(C#N)cc4)C3)CC2)cc1`, for which the Potency in [1] was > 11.4 µM (inactive); in [3] it was > 46 µM (inactive). Further, the activity change, negative = inhibition in [2] was 16.7% (inactive); in test [6], -2.89% (inactive). For the same compound, the activity, negative = inhibition in test [8] is 2.1% (inactive). The Potency entry in test [4] and in [5] was “inactive” each time. The values for the max response in [6] (setting [15]) and in test [6] (setting [16]) were -1.58% and -2.86%, respectively. Moreover, the result in test [7] was inactive.
Take `COCC(=O)N1CCC2(CCN(Cc3ccccc3)CC2)CC1`: the Potency in test [1] was > 11.4 µM (inactive); in [3] it was > 46 µM (inactive). The activity change, negative = inhibition is -10.9% (inactive) in test [2] and 1.52% (inactive) in [6]. Further, the activity, negative = inhibition in test [8] is -3.84% (inactive). The Potency result in test [4] and in test [5] was “inactive” in each case. Besides, the max response is 2.79% in [6] (setting [15]) and 9.37% in test [6] (setting [16]). In addition, the result in [7] was inactive.
As for `COC(=O)N1CCC2(CC1)CCN(C(c1ccccc1)c1ccccc1)CC2`, the Potency in [1] is > 11.4 µM (inactive); in [3], > 46 µM (inactive); in test [9], 12.6 µM (active); in test [10], 7.94 µM (active). Further, the values for the activity change, negative = inhibition in [2] and in test [6] were -7.14% (inactive) and 2.35% (inactive), respectively. The Potency entry in test [4] and in [5] was “inactive” in each case. Besides, the max response in test [6] (setting [15]) turned out to be 5.65%; in [6] (setting [16]) it was 12.4%. Moreover, the result in test [7] was inactive.
For the compound `CN(C)C(=O)c1ccc(-c2nc(NCc3cccs3)c3ccccc3n2)cc1`, the Potency in test [1] is > 11.4 µM (inactive); in [11] it was 12.6 µM (active); in [13], > 46 µM (inactive); in [3], > 46 µM (inactive). For the same compound, the activity change, negative = inhibition in [12] was 28.9% (inactive); in test [6], 12.5% (inactive). Besides, the activity, negative = inhibition in test [8] was -25% (inactive). Further, the Potency entry in test [4] and in test [9] was “inactive” each time. Moreover, the call in test [14] and in [7] was inactive. The max response stood at 0.768% in test [6] (setting [15]) and 15.6% in test [6] (setting [16]).
For `Cn1cccc1C(=O)N1CCC2(CCCN(C(=O)Nc3cccc(F)c3)C2)CC1`, the values for the Potency in [1] and in test [3] were > 11.4 µM (inactive) and > 46 µM (inactive), respectively. Also, the activity change, negative = inhibition in test [2] was -15.3% (inactive); in test [6], 5.97% (inactive). Besides, the Potency result in [4], in test [5] and in test [9] was “inactive” in each case. In addition, the max response in [6] (setting [15]) was -2.38%; in [6] (setting [16]), 6.22%. The outcome in test [7] was inactive.

These data come from PubChem BioAssay (NCATS).
